The test system of assay [1] is Nanoluciferase (engineered Oplophorus gracilirostris luciferase). The assay is described as follows: Primary Nanoluciferase (NLuc) qHTS assay for identification of artifact compounds. (AID 1845222).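 Also: 0% = DMSO and -100% = no enzyme.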 Put shortly:
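Diluted conditioned medium from NLuc-expressing S16 cells treated with compounds for 15 min at room temperature, then Nano-Glo substrate added; luminescence read after 5 min. Percent inhibition versus no-enzyme and DMSO controls fitted to 4-parameter Hill equation.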

The nature of assay [2]: Quantitative High-Throughput drug screen in 47 multiple myeloma cell lines against the NCATS MIPE library collection: FR4_PLB cell viability assay (AID 1918924; also: nearly all actives have a fitted effect of over 35% in size; also: potency is read from the fitted curve at half-maximal effect). Put shortly:
(§1)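 Myeloma cell lines, 500 cells per well, exposed to MIPE 4.0 library compounds for 48 h at 37C, 5% CO2. Viability from ATP by CellTiter-Glo luminescence; normalised to DMSO (100%) and media-only (0%) wells.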

Assay [3] can be described thus: Quantitative High-Throughput drug screen in 47 multiple myeloma cell lines against the NCATS MIPE library collection: Delta47_JCRB cell viability assay (AID 1918925; also: nearly all actives have a fitted effect of over 45% in size; also: potency is read from the fitted curve at half-maximal effect). Put shortly:
(§2)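 qHTS of the MIPE 4.0 collection: 500 myeloma cells/well, 48 h drug exposure at 37C in 5% CO2, then CellTiter-Glo for 5 min at room temperature before luminescence reading.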

The nature of assay [4]: Quantitative High-Throughput drug screen in 47 multiple myeloma cell lines against the NCATS MIPE library collection: Karpas620_DSMZ cell viability assay (AID 1918959). Also: nearly all actives have a fitted effect of over 30% in size. Also: potency is read from the fitted curve at half-maximal effect. Put shortly:
as §1

Assay [5] in a line: Quantitative High-Throughput drug screen in 47 multiple myeloma cell lines against the NCATS MIPE library collection: INA6_PLB cell viability assay (AID 1918965; also: nearly all actives have a fitted effect of over 55% in size; also: potency is read from the fitted curve at half-maximal effect). Put shortly: as §1
Assay [6] is described as follows: Quantitative High-Throughput drug screen in 47 multiple myeloma cell lines against the NCATS MIPE library collection: Karpas25_ECACC cell viability assay (AID 1918968; also: nearly all actives have a fitted effect of over 35% in size; also: potency is read from the fitted curve at half-maximal effect). Put shortly:
as §2

A short description of assay [7]: Quantitative High-Throughput drug screen in 47 multiple myeloma cell lines against the NCATS MIPE library collection: KMS12BM_JCRB cell viability assay (AID 1918971). Also: potency is read from the fitted curve at half-maximal effect; nearly all actives have a fitted effect of over 35% in size. Put shortly: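 Steps: seed 500 cells per well; pin-transfer MIPE 4.0 library; incubate 48 h at 37C, 5% CO2, humidified; add CellTiter-Glo, 5 min room temperature; read luminescence.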
Assay [8] can be described thus: Quantitative High-Throughput drug screen in 47 multiple myeloma cell lines against the NCATS MIPE library collection: EJM_DSMZ cell viability assay (AID 1918926; also: nearly all actives have a fitted effect of over 30% in size; also: potency is read from the fitted curve at half-maximal effect). The gist of the method:
as §2

A short description of assay [9]: Quantitative High-Throughput drug screen in 47 multiple myeloma cell lines against the NCATS MIPE library collection: KMM1_JCRB cell viability assay (AID 1918960). Also: nearly all actives have a fitted effect of over 30% in size. Put shortly:
(§3)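 Myeloma cells, 500 per well, were exposed to MIPE 4.0 drugs by pin transfer for 48 h at 37 °C, 5% CO2. Viability was read as ATP luminescence with CellTiter-Glo, normalised to DMSO-only (100%) and medium-only (0%) wells.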

Assay [10] can be described thus: Quantitative High-Throughput drug screen in 47 multiple myeloma cell lines against the NCATS MIPE library collection: JIM3_ECACC cell viability assay (AID 1918963; also: nearly all actives have a fitted effect of over 35% in size; also: potency is read from the fitted curve at half-maximal effect). The gist of the method:
as §1

The nature of assay [11]: Quantitative High-Throughput drug screen in 47 multiple myeloma cell lines against the NCATS MIPE library collection: JIM1_ECACC cell viability assay (AID 1918964; also: potency is read from the fitted curve at half-maximal effect). Put shortly: as §2
A short description of assay [12]: Quantitative High-Throughput drug screen in 47 multiple myeloma cell lines against the NCATS MIPE library collection: JJN3_DSMZ cell viability assay (AID 1918966; also: nearly all actives have a fitted effect of over 50% in size; also: potency is read from the fitted curve at half-maximal effect). Put shortly: as §2
Assay [13] can be described thus: Quantitative High-Throughput drug screen in 47 multiple myeloma cell lines against the NCATS MIPE library collection: AMO1_DSMZ cell viability assay (AID 1918927; also: nearly all actives have a fitted effect of over 30% in size; also: potency is read from the fitted curve at half-maximal effect). The gist of the method:
as §2

A short description of assay [14]: Quantitative High-Throughput drug screen in 47 multiple myeloma cell lines against the NCATS MIPE library collection: ARP1_JJKsccF8 cell viability assay (AID 1918928; also: nearly all actives have a fitted effect of over 40% in size; also: potency is read from the fitted curve at half-maximal effect). The gist of the method:
as §3

A short description of assay [15]: Quantitative High-Throughput drug screen in 47 multiple myeloma cell lines against the NCATS MIPE library collection: KHM11_PLB cell viability assay (AID 1918962). Put shortly:
as §1

The nature of assay [16]: Quantitative High-Throughput drug screen in 47 multiple myeloma cell lines against the NCATS MIPE library collection: H1112_PLB cell viability assay (AID 1918967; also: nearly all actives have a fitted effect of over 30% in size; also: potency is read from the fitted curve at half-maximal effect). Put shortly: as §2
Assay [17] is described as follows: Quantitative High-Throughput drug screen in 47 multiple myeloma cell lines against the NCATS MIPE library collection: KMS27_JCRB cell viability assay (AID 1918970). Also: nearly all actives have a fitted effect of over 30% in size. Also: potency is read from the fitted curve at half-maximal effect. The following applies: KMS27 myeloma cells, CellTiter-Glo ATP viability, 48 h; viability (% of DMSO): at 45.8 µM (top of the series). The gist of the method: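 Myeloma cells (500 per well) were exposed to MIPE 4.0 compounds for 48 h at 37 °C, 5% CO2; viability was read as ATP luminescence with CellTiter-Glo, normalized to DMSO-only (100%) and media-only (0%) wells.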

Assay [18] is described as follows: Quantitative High-Throughput drug screen in 47 multiple myeloma cell lines against the NCATS MIPE library collection: ARD_JJKsccE7 cell viability assay (AID 1918929; also: potency is read from the fitted curve at half-maximal effect). Put shortly: as §2

A number with no mark means an inactive call. Results filed as inconclusive are left out. Activity calls are given as the source filed them. Calls follow the shape of the dose curve; as a rule, active = well fitted curve in the direction sought with a large enough effect; inconclusive = small, poorly fitted or top-dose-only effect, or another doubt; inactive = no such curve, though single readings can be large; an effect the other way counts as inactive or inconclusive.

For 7 compounds, activity, negative = inhibition and Potency results are on record in PubChem BioAssay (NCATS).

Regarding `CCC(=O)N1CCN(c2ccc(-n3c(=O)ccc4cnc5ccc(-c6cnc7ccccc7c6)cc5c43)cc2C(F)(F)F)CC1`, in [1], the activity, negative = inhibition was 4.43% [at 11.6 µM]. Moreover, the Potency in assay [2] was 0.0132 µM (active); in [3], 0.0166 µM (active); in assay [4], 0.0187 µM (active); in assay [5], 0.0148 µM (active); in [6] it was 0.0332 µM (active); in assay [7], 0.0047 µM (active).

For the compound `CN(C)c1ccc(-c2nc3ncc(Cl)c(N4CCN(CC(=O)Nc5nccs5)CC4)c3[nH]2)cc1`, the Potency entry in assay [1], in assay [9] and in assay [11] was “inactive” each time. The Potency in assay [2] is 2.09 µM (active); in assay [8] it was 5.9 µM (active); in assay [10] it was 3.32 µM (active); in assay [5] it was 2.64 µM (active); in [12], 18.7 µM (active); in assay [6] it was 2.64 µM (active). The Potency in [7] was 4.18 µM (active).

Consider `COc1ccc(-c2cc3nccn3c(Nc3ncccc3C(N)=O)n2)cc1OC`, for which the Potency result in [1] and in [4] was “inactive” each time. The Potency in assay [2] is 3.32 µM (active); in assay [3], 0.833 µM (active); in assay [8], 4.69 µM (active); in assay [13], 0.469 µM (active); in [14], 4.69 µM (active); in assay [15] it was 0.833 µM (active). The Potency in assay [11] is 0.372 µM (active); in assay [5], 0.187 µM (active); in [16], 5.9 µM (active); in [6] it was 1.48 µM (active).

For `O=c1[nH]nc(OCCCc2ccc(Cl)cc2)c(NCc2cccnc2)c1Br`, in assay [1], the Potency entry is “inactive”. Further, the Potency in assay [3] is 4.18 µM (active); in assay [8] it was 18.7 µM (active); in [13] it was 7.43 µM (active); in [14], 18.7 µM (active); in [4], 10.5 µM (active); in assay [15], 2.96 µM (active). Further, the Potency in assay [10] is 8.33 µM (active); in assay [11], 8.33 µM (active); in [5], 4.69 µM (active); in assay [12], 20.9 µM (active); in [6], 6.62 µM (active); in assay [17], 7.43 µM (active). Further, in [7], the Potency is 18.7 µM (active).

As for `c1ccc(CNc2nc(N3CCOc4ccccc43)nc3c2CCCC3)cc1`, the Potency result in assay [1], in assay [2], in assay [8], in [4], in assay [12] and in assay [16] was “inactive” throughout. Also, the Potency in assay [13] was 16.6 µM (active); in assay [18] it was 20.9 µM (active).

In the case of `Cc1nc(C(=O)NCC(=O)O)c(O)c2ccc(Oc3ccccc3)cc12`, the Potency entry in assay [1], in assay [3], in [14], in assay [4], in assay [10] and in assay [5] was “inactive” each time. Further, the Potency entry in assay [16] and in [6] was “inactive” in each case.

For the compound `C[C@@H]1C[C@H]2[C@@H]3CCC4=CC(=O)C=C[C@]4(C)[C@@]3(F)[C@@H](O)C[C@]2(C)[C@@]1(O)C(=O)CO`, the Potency result in assay [2], in assay [3], in assay [8], in [13], in assay [4] and in assay [10] was “inactive” in each case. Also, the Potency result in assay [11], in assay [5], in [12], in [16] and in assay [17] was “inactive” each time. In addition, the figures for the Potency in assay [14], in [18] and in [6] were 0.0235 µM (active), 0.0093 µM (active) and 0.0526 µM (active), respectively.
